Screens deposited in PubChem BioAssay by several laboratories.
A selection: hits, their analogues and other compounds. The true share with any hit is near 1.6%.
eIF4E-4G inh = eIF4E/eIF4G interaction inhibition in translation initiation; P63073+Q04637; TR-FRET eIF4E-eIF4GI(517-606) binding, 2 h; inhibition, % at 21.7 µM; 220,000 compounds, 0.37% hits; AID 782;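 active means inhibition above about 30%, limit read from the data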;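 further: 0% = full FRET control wells and 100% = background wells lacking eIF4GI fragment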
PERK inh = human PERK inhibition, primary cell-based screen | inhibition, % at 5.6 µM | AID 1416 | 220,000 compounds, 0.17% hits | CHO PERK-DD fusion, SEAP luminescence translation reporter;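 active means inhibition above the mean inhibition of all tested compounds plus 3 SD, set separately per screening campaign, cut at about 2.9% in these data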;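 further: PERK kinase domain activated by AP20187 dimerizer at 100 nM; 0% = DMSO with dimerizer and 100% = rapamycin at 8.4 µM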
eIF4H inh = inhibitors of RNA binding by human eIF4H; inhibition, % at 35 µM; 290,000 compounds, 0.94% hits; eIF4H fluorescence polarization binding assay; Q15056;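 further: calls also rest on retests at 20 µM and on dose response follow-up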
PABP1 MLLE inh = blocks PAM2 peptide binding to the PABP1 MLLE domain; inhibition, % at 20 µM; AID 588489; 360,000 compounds, 0.36% hits; P11940; GST-MLLE / FITC-PAM2 fluorescence polarization; in the data active means inhibition above about 35%, passing the limit was not always enough;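 further: plate controls were DMSO wells with GST-MLLE for no effect and wells lacking GST-MLLE protein for full effect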
PABP polyA inh = PABP-poly(A) binding inhibition; P11940; PABP-poly(A) RNA binding, fluorescence polarization; inhibition, % at 35 µM; 290,000 compounds, 1% hits;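 further: calls also rest on retests at 20 µM and on dose response follow-up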
The depositor's hits bear a star. Unless noted, how the calls were made is not given here.

Cc1ccc(N2C(=O)CC(Sc3ccccc3C(=O)O)C2=O)cc1C (stereo not drawn) was read as eIF4E-4G inh -2.2, PERK inh 0.3, eIF4H inh 6.2, PABP1 MLLE inh 36.0 and PABP polyA inh -10.7.
`COc1cccc(N/C=C/C(=O)c2ccc(Br)cc2)c1` gave PERK inh 1.3 and PABP1 MLLE inh -12.3.
For Cc1oc(/N=C/c2ccccc2O)c(C#N)c1C the results were eIF4E-4G inh -6.2, PERK inh 1.5, eIF4H inh 79.4*, PABP1 MLLE inh 11.0 and PABP polyA inh 69.1*.
For O=C(O)c1ccc(N2C(=O)c3cccc4c(C(=O)O)ccc(c34)C2=O)cc1 the results were eIF4E-4G inh 9.1, PERK inh 0.0, eIF4H inh 96.4*, PABP1 MLLE inh -17.3 and PABP polyA inh active.
CO/N=C/C1C(=O)NN=C1c1ccccc1 (stereo not drawn) was read as eIF4E-4G inh 2.3, PERK inh 0.1, eIF4H inh inconclusive, PABP1 MLLE inh 4.6 and PABP polyA inh 92.7*.
Nc1cccc(C2=Nc3cccc4cccc(c34)N2)c1 was read as eIF4E-4G inh 18.2, PERK inh 1.3, eIF4H inh 13.3, PABP1 MLLE inh 2.5 and PABP polyA inh -3.6.
`CC1OC2(C)OC(=N)C1(C#N)C(C#N)(C#N)C2c1ccccc1` (stereo not drawn) gave eIF4E-4G inh 1.4, PERK inh -0.1, eIF4H inh inconclusive, PABP1 MLLE inh 17.2 and PABP polyA inh -8.2.
N#CC(c1ccc(F)cc1)c1ccc(C(=O)c2ccccc2)cc1 (stereo not drawn) was read as eIF4E-4G inh 1.4, PERK inh -0.4, eIF4H inh -5.7, PABP1 MLLE inh 5.3 and PABP polyA inh 3.5.
CCCCn1c(NC(=O)c2ccco2)c(S(=O)(=O)c2ccc(C)cc2)c2nc3ccccc3nc21 was read as eIF4E-4G inh 4.8, PERK inh -0.6, eIF4H inh 9.7, PABP1 MLLE inh -75.5 and PABP polyA inh -6.4.
Screening COc1ccc2c(c1)c(CC(=O)Nc1ccc(C(C)=O)cc1)c(C)n2C(=O)c1ccc(Cl)cc1 returned eIF4E-4G inh -2.1, PERK inh -0.6, eIF4H inh 52.9*, PABP1 MLLE inh -10.0 and PABP polyA inh active.
Screening COc1ccc(N/N=C(\C#N)C(N)=O)cc1 returned eIF4E-4G inh -6.6, PERK inh 1.2, eIF4H inh -11.5, PABP1 MLLE inh -1.6 and PABP polyA inh 8.7.
O=C(Nc1nc(-c2ccc(F)cc2)cs1)c1cnccn1 was read as eIF4E-4G inh 6.1, PERK inh 0.1, eIF4H inh 1.5, PABP1 MLLE inh -0.5 and PABP polyA inh -2.8.
For Cn1c(CN2CCOCC2)nc2cc(NC(=O)c3ccc(F)cc3)ccc21 the results were eIF4E-4G inh -1.2, PERK inh -0.2, eIF4H inh -5.3, PABP1 MLLE inh -3.5 and PABP polyA inh -0.1.
`Cc1ccc2c(c1)c(=O)c1c3n2CCN(C(=O)CCl)C3CC1` (stereo not drawn) gave eIF4E-4G inh 1.4, PERK inh -0.1, eIF4H inh inconclusive, PABP1 MLLE inh 8.0 and PABP polyA inh 35.4*.
For Cn1c(=O)[nH]c(=O)c2c1nc1n2CCN1Cc1ccccc1 the results were eIF4E-4G inh 10.2, PERK inh 0.0, eIF4H inh 1.1, PABP1 MLLE inh -6.8 and PABP polyA inh 0.2.
Screening CCN(CC)c1ccc(N=Cc2ccccc2[N+](=O)[O-])cc1 returned eIF4E-4G inh 4.9, PERK inh -0.1, eIF4H inh 1.9, PABP1 MLLE inh 24.2 and PABP polyA inh -6.4.
Cc1cc(C)nc(SCc2ccc(C(=O)O)o2)n1 was read as eIF4E-4G inh 0.4, PERK inh 3.1*, eIF4H inh -3.6, PABP1 MLLE inh -1.1 and PABP polyA inh 0.2.
`Cc1cccc(NC(=O)CSc2nc3nc4c(cc3c(=O)n2-c2ccccc2)CCCC4)c1` gave eIF4E-4G inh 5.9, PERK inh -0.5, eIF4H inh -19.6, PABP1 MLLE inh -10.2 and PABP polyA inh -7.4.
`CC(=O)c1ccc(NC(=S)NCCc2ccc(S(N)(=O)=O)cc2)cc1` gave eIF4E-4G inh -3.0, PERK inh 0.9, eIF4H inh 5.3, PABP1 MLLE inh 40.4* and PABP polyA inh 1.2.
Cc1cc(C)n(NC(=S)NC2CCCCC2)c(=O)c1C#N was read as eIF4E-4G inh 3.8, PERK inh 0.7, eIF4H inh -1.7, PABP1 MLLE inh 44.9* and PABP polyA inh -3.2.
Screening C=C(C)C(=O)Nc1cccc(C2=NOC3(C2)C[C@@H](C(N)=O)N(C(=O)c2ccc(OC)cc2)C3)c1 (stereo partly drawn) returned eIF4E-4G inh 7.0, eIF4H inh 105.8*, PABP1 MLLE inh -2.8 and PABP polyA inh 54.1*.
CC(SC1=Nc2ccccc2C2CC=NN12)C(=O)NC1(C#N)CCCCC1 (stereo not drawn) was read as PABP1 MLLE inh 40.8*.
Screening CCOc1ccc2nc(NCCNC(=S)NCCCN(C)C)c(C#N)cc2c1 returned eIF4E-4G inh -1.6, PERK inh 3.0*, eIF4H inh 25.7, PABP1 MLLE inh -10.9 and PABP polyA inh 41.2.
Screening CC(C)(C)C1CC=C2C(C#N)=C(N)C(C#N)(C#N)C(c3cccs3)C2C1 (stereo not drawn) returned PERK inh -0.7, eIF4H inh 93.1* and PABP polyA inh 120.9*.
Cc1cc(C)c(NC(=O)COC(=O)C2CCC(=O)N2)c(C)c1 (stereo not drawn) was read as eIF4E-4G inh 0.7, PERK inh -0.1, eIF4H inh -4.6, PABP1 MLLE inh 16.7 and PABP polyA inh 8.7.
Screening CCN(CC)Cc1c(O)c(Cl)cc2c(C)c(C)c(=O)oc12 returned eIF4E-4G inh -13.1, PERK inh -0.5, eIF4H inh -3.9, PABP1 MLLE inh 0.8 and PABP polyA inh 1.5.
`C=C(C)C(=O)Nc1cccc(C2=NOC3(C2)C[C@@H](C(N)=O)N(C(=O)[C@H]2CCC(=O)N2)C3)c1` (stereo partly drawn) gave eIF4E-4G inh 4.1, eIF4H inh 102.9*, PABP1 MLLE inh -3.2 and PABP polyA inh 39.3.
For O=C(NCCN1CCOCC1)c1ccc(CS(=O)(=O)Cc2ccccc2F)o1 the results were eIF4E-4G inh -2.8, PERK inh 0.4, eIF4H inh 6.2, PABP1 MLLE inh 0.4 and PABP polyA inh 9.2.
Screening Cc1c(C(=O)N/N=C/c2ccc(-c3ccccc3[N+](=O)[O-])o2)sc(N)c1C#N returned eIF4E-4G inh 4.7, PERK inh 0.0, eIF4H inh 73.2*, PABP1 MLLE inh 1.2 and PABP polyA inh active.
For COc1ccc(NC(=O)CSc2nc(N)c3cc4c(nc3n2)CC(C)(C)OC4)cc1 the results were eIF4E-4G inh -0.6, PERK inh 3.2*, eIF4H inh -6.6, PABP1 MLLE inh -16.4 and PABP polyA inh 7.8.
For CCc1c(C)sc(NC(=O)OC)c1C(N)=O the results were eIF4E-4G inh 2.6, PERK inh 1.6, eIF4H inh -4.1, PABP1 MLLE inh 7.0 and PABP polyA inh -5.4.
`Cc1cc2cc(CNC(=O)c3ccc(Br)o3)ccc2[nH]1` gave eIF4E-4G inh -14.6, eIF4H inh 8.8, PABP1 MLLE inh 56.5* and PABP polyA inh 25.7.
